Laboratory results from ChEMBL document CHEMBL3433997, “St. Jude Leishmania screening dataset” (2016).

Experiments:
Format in all cases: functional
[1] = target: Solute carrier family 2, facilitated glucose transporter member 1 (Homo sapiens) (UniProt P11166); assay: ST_JUDE_LEISH: Cytotoxicity at 2uM final concentration against transgenic Leishmania Mexicana promastigotes LmGLUT1 that are glucose transport deficient and complemented with the human glucose transporter GLUT1. Activity is measured by DNA content using SYBR green in vitro
Sequence of Solute carrier family 2, facilitated glucose transporter member 1 (Homo sapiens) (P11166 whole entry): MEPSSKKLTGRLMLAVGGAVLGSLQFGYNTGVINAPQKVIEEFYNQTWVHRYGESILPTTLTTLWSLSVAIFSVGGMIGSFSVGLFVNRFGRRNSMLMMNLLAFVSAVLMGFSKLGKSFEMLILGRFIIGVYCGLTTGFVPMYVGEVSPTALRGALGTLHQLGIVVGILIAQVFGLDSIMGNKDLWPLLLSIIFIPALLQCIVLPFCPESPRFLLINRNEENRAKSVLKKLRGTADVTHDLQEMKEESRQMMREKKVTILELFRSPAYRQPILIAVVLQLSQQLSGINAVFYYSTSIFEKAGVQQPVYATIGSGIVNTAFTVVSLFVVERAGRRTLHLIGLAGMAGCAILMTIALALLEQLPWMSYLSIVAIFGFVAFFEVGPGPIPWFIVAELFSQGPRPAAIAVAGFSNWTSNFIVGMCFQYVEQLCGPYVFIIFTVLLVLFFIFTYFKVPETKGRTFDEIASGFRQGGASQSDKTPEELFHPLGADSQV

[2] = target: Hexose transporter 1 (Plasmodium falciparum) (UniProt O97467); assay: ST_JUDE_LEISH: Cytotoxicity at 2uM final concentration against transgenic Leishmania Mexicana promastigotes LmPfHT that are glucose transport deficient and complemented with the Plasmodium falciparum hexose transporter. Activity is measured by DNA content using SYBR green in vitro
[3] = target: Glucose transporter (Leishmania mexicana) (UniProt O61059); assay: ST_JUDE_LEISH: Cytotoxicity at 2uM final concentration against transgenic Leishmania Mexicana promastigotes LmGT2 that are glucose transport deficient and complemented with the L. Mexicana glucose transporter 2. Activity is measured by DNA content using SYBR green in vitro

SMILES | inhibition [1] [%] | inhibition [2] [%] | inhibition [3] [%]
Cc1cc(N2CCC(NS(=O)(=O)c3ccc(F)cc3)CC2)nc(Nc2cccc(C#N)c2)n1 | 39.9 | 46.5 | 41
CS(=O)(=O)CCNCc1ccc(-c2ccc3c(Nc4ccc(Oc5ccccn5)cc4)ccnc3c2)o1 | 1.24 | -0.28 | 2.55
COc1cc(-c2cc(-c3ccc(S(C)(=O)=O)cc3)cnc2N)ccc1O | 6.13 | 6.34 | 9.19
Cc1ccccc1Nc1nc(NCCCO)c2ccccc2n1 | 13.6 | 12.5 | 8.48
COc1ccc2nccc([C@@H](O)CN3CCC(NCc4ccc5c(n4)NC(=O)CS5)C(F)C3)c2c1 (stereo partly specified) | 2.08 | 1.5 | 1.99
CCc1ccc(CN2CCC(C(=O)Nc3ccc(-c4nc5ccccc5[nH]4)cc3)CC2)o1 | 31.6 | 39.6 | 25.7
Cn1nc(-c2cccc(CNC3CCc4ccccc43)c2)c2cnc(NC3CCCC3)nc21 (stereo unspecified) | 2.84 | 5.46 | 3.3
Cc1cccc(N2CCN(C3CCC(NC(=O)c4cc5ccccc5[nH]4)CC3)CC2)c1C (stereo unspecified) | 2.31 | 1.82 | 1.43
Cc1ccc(-c2ccc3c(c2)C=C(C(=O)NC2CCN(CCNC(=O)c4cccs4)CC2)CCC3)cc1 | 8.71 | 2.81 | 2.25
O=C(NCC1CCC(C(=O)NCc2cccc(C(F)(F)F)c2)CC1)c1ccc(O)c(-c2ccc(Cl)c(Cl)c2)c1 (stereo unspecified) | 0.99 | 2.82 | 2.98
c1ccc2c(c1)CN(Cc1ccsc1)CC1(CCN(Cc3c[nH]c4cnccc34)CC1)O2 | 4.5 | 3.19 | 6.86
O=C(Nc1ccc(O)c(-c2nc3ccccc3[nH]2)c1)c1ccc([N+](=O)[O-])cc1 | -2.13 | -0.21 | 1.31
COc1ccc(CNCc2cccc(-c3ccc(-c4nc5cccc(C)c5[nH]4)s3)c2)cc1 | 3.18 | 2.97 | 2.36
CC(C)(C)C(=O)Oc1ccc(CC2NCCc3cc(OC(=O)C(C)(C)C)c(OC(=O)C(C)(C)C)cc32)cc1OC(=O)C(C)(C)C (stereo unspecified) | 8.66 | 9.32 | 7.65
CN(C)CCCNCc1ccc(-c2ccc(CNCCc3ccccc3)cc2)cc1 | -0.43 | 0.15 | -0.49
CN1CCN(CCCCCCNc2c3ccccc3nc3ccccc23)CC1 | 27.1 | 19.4 | 10.9

SMILES | inhibition [1] [%] | inhibition [2] [%] | inhibition [3] [%]
CCOc1cc(/C=N/Nc2nc3ccccc3[nH]2)ccc1OCc1ccc([N+](=O)[O-])cc1 | 5.62 | 4.53 | 4.41
Cc1cccc2nc(-c3ccc(-c4cccc(NC(=O)NCc5ccc(F)cc5)c4)cc3)[nH]c12 | 3.38 | 4.77 | 3.65
O=c1cc(NCCCNC2CCc3ccc(Cl)cc32)[nH]c2ccccc12 (stereo unspecified) | -2.61 | -0.73 | 1.83
CC(=O)NCCCCC1NC2(C(=O)N(Cc3ccc(C(C)(C)C)cc3)c3ccccc32)C2C(=O)N(C3CCCCC3)C(=O)C12 (stereo unspecified) | -1.24 | -3.01 | -0.43
O=C(Nc1ccc(N2CCN(Cc3c[nH]c4cc(F)ccc34)CC2)cc1)c1ccccc1-c1ccc(C(F)(F)F)cc1 | 7.38 | 4.06 | 3.31
COc1ccc(CNCc2cccc(-c3ccc(-c4nc5ccccc5[nH]4)s3)c2)cc1 | 5.19 | 3.24 | 2.44
COC(=O)c1cccc(CNCc2cccc(-c3cccc(-c4nc5cc(F)ccc5[nH]4)c3)c2)c1 | 5.23 | 5.92 | 4.97
Oc1c(Cl)cc(Nc2nccc(Nc3ccc(Oc4ccccc4)cc3)n2)cc1Cl | 4.19 | 4.44 | 1.16
CCOc1cc(C(=O)NCCCN2CCCCC2C)ccc1-c1nc2cc(Cl)ccc2[nH]1 (stereo unspecified) | 2.37 | 2.23 | 0.87
COc1ccccc1C1CCN(C2CCC(NC(=O)/C=C/c3cc(F)c(F)cc3F)CC2)CC1 (stereo unspecified) | 2.17 | 2.98 | 2.21
Clc1ccc(C2CCN(CCCOc3ccc4c(c3)CCNCC4)CC2)cc1 | 56.8 | 40.9 | 75.7
CCCCCCCc1c(C)nc2cc(OC)ccc2c1O | 7.36 | 9.59 | 7.02
Cc1cc(NC(=O)c2ccco2)ccc1OC1CCN(Cc2ccc(F)cc2)C1 (stereo unspecified) | 0.1 | 0.21 | 0.41
O=C(Nc1ccc(-c2nc3ccccc3[nH]2)cc1)C1CCCN(C2CCC2)C1 (stereo unspecified) | 19.8 | 14.7 | 8.04
O=C(NC1CCCCC1)N(Cc1ccc(-c2ccc(CNCc3ccc4c(c3)OCO4)cc2)cc1)C1CCN(Cc2ccccc2)CC1 | 2.03 | 1.63 | 1.56
Cc1cc(N[C@@H](CC(C)C)C(=O)NCc2cccc(F)c2)nc(NCC2CCCCC2)n1 | 5.8 | 4.61 | 2.2
